Laboratory results published in PubChem BioAssay AID624287 (National Center for Advancing Translational Sciences (NCATS), 2012).
The campaign covered roughly 340,000 compounds. About 420 (0.12%) were called active. Inconclusive results (about 10%) are left out. The entries come from a sample that favours actives as a whole. Values without a mark were called inactive. The call rests on the fitted dose curve; in most records, active means well fitted activation curve with a large enough effect; inconclusive means small, poorly fitted or top-dose-only effect, or another doubt; inactive means no such curve, though single readings can be large or run the other way; cell line not stated here.

assay: qHTS for Agonist of gsp, the Etiologic Mutation Responsible for Fibrous Dysplasia/McCune-Albright Syndrome: qHTS; conditions: gsp mutant cells, cAMP HTRF, 30 min; series mostly up to 76.9 µM; activation (cAMP increase): at the top concentration; further: nearly all actives have a fitted effect of over 60% in size;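 on activation (cAMP increase): phosphodiesterase inhibitor Ro 20-1724 added with compounds to block cAMP breakdown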
From the text: McCune-Albright syndrome (MAS) is a rare disease caused by somatic mutations in Gsgsp), a widely expressed protein central in signal transduction from G-coupled protein receptors (GPCRs). The disease symptoms are diverse, owing to the fact that the patients are mosaics with varying degrees of tissue involvement. Greater than 90% of the mutations in Gs in MAS occur at the R201 position and are equally divided between R201H and R201C. The R201 residue is central in the intrinsic GTPase activity of Gs and the H and C mutations lead to loss of, or impairment of, the GTPase activity. The intrinsic GTPase activity is necessary to terminate the interaction between Gs and adenylate cyclase, and to terminate the cAMP-mediated signaling of the given GPCR pathway. Thus, these activating mutations lead to ligand-independent activation of GPCR pathways. The tissue phenotype is determined by the role of Gs in the function of a given cell, and excess Gs/cAMP signaling in that cell. For example, pituitary somatotrophs overproduce growth hormone in a growth hormone releasing hormone-independent fashion, and gigantism/acromegaly ensues. Skeletal stem cells in the bone marrow behave as if they are under constant parathyroid hormone stimulation and fail to differentiate into osteoblasts and osteocytes, and proliferate as immature osteogenic cells and lead to the marrow fibrosis of fibrous dysplasia of bone. The goal of this project is to identify molecules with stimulatory activity at gsp mutations that will not only allow for in-depth study of the underlying molecular and cellular pathophysiology, but also serve as compounds from which drugs to treat FD/MAS can be developed NIH Chemical Genomics Center [NCGC] NIH Molecular Libraries Probe Centers Network [MLPCN] MLPCN Grant: IRP-FT-DE-2011-01 Assay Submitter (PI): Michael Collins, NIDCR
1.#Seed 2000 cells/well in 6 ul DMEM 10% FBS, 1% Pen/Strep, 0.5 mg/ml G418 2.#Incubate 16-24 hr at 37C, 5% CO2, 95% humidity 3.#Aspirate leaving 1 ul residual volume 4.#Dispense 5 ul/well DPBS + 1 mM CaCl2, 0.5 mM MgCl2, 0.05% BSA, 0.005% Tween 20 5.#Aspirate leaving 2 ul residual volume 6.#Dispense 23 nl/well compounds in DMSO 7.#Dispense 1 ul/well 300 uM Ro-20174 in DMEM 10% FBS 8.#Incubate 30 min at 37C, 5% CO2, 95% humidity 9.#Dispense 1.5 ul/well HTRF reagent: cAMP-d2 in lysis buffer 10.#Dispense 1.5 ul/well HTRF reagent: anti-cAMP antibody-K in lysis buffer 11.#Incubate 30 min at room temperature 12.#Detect HTRF signal using EnVision plate reader
Potency means the concentration at half of the fitted maximal effect.

Structure (SMILES)	activation (cAMP increase)	Potency
Cc1cnc(NC(=O)Cn2cnc3c2c(=O)n(C)c(=O)n3C)s1	0.329% [at 15.4 µM]	–
O=S(=O)(c1cccc(C(F)(F)F)c1)N1c2ccccc2-n2cccc2C1c1cccnc1 (stereo unspecified)	-23.7%	–
CC1CC(NC(=S)N(C)C)CC(C)(C)C1 (stereo unspecified)	-1.96%	–
Cc1onc(-c2ccccc2)c1-c1nnc(COC(=O)c2ccc(N(C)C)cc2)o1	-1.6%	–
COc1cccc(NC(=O)CN(C)C(=O)c2cc(Cl)nc3ccccc23)c1	-159%	–
COc1ccc(C(=O)NC(C)CCc2ccccc2)c(OC)c1 (stereo unspecified)	17.8%	–
CCN(CC)C(=O)C1=C(C)N(Cc2ccc(OC)cc2)C(=O)C(CC(=O)NCc2ccco2)C1 (stereo unspecified)	-33.1%	–
Cc1ccc(C=O)c([B-](F)(F)F)c1	-6.59%	–
Cc1ccc(-c2ccc(C3=CC(=O)CC(C)(C)C3=O)cc2)cc1	-42%	–
Cc1ccc(-c2ccc(CN3C(C(C)C)C(=O)N(Cc4cn(CCC5OCCO5)nn4)CCS3(=O)=O)cc2)cc1 (stereo unspecified)	-37.6%	–
COc1cccc(-n2cc(C(=O)O)c3ccccc3c2=O)c1	0.885%	–
O=C(N=C1SC2CS(=O)(=O)CC2N1Cc1ccccc1)c1ccccc1 (stereo unspecified)	-12.8%	–
COC(=O)C[C@H]1C[C@@H]2c3cc(N(C)C)ccc3O[C@@H]2[C@H](CO)O1	-18.9%	–
Cc1ccc(NC(=O)Cn2sc3ccccc3c2=O)cc1	3.51%	–
CC(C)NC(=O)Nc1ccc2c(c1)C(=O)N([C@H](C)CO)C[C@H](C)[C@@H](CN(C)Cc1ccc(C(F)(F)F)cc1)OCCCC[C@@H](C)O2	-39.1%	–
COc1cccc(N2C(=O)CN(Cc3ccccc3)C2=S)c1	-35.3%	–
CC1(c2cccc(N)c2)OCCO1	6.78%	–
COc1ccc(C2/C(=C(/O)c3ccc(OC(C)C)cc3)C(=O)C(=O)N2CCCN2CCOCC2)cc1 (stereo unspecified)	-42.6%	–
CCN(CC)C(=O)C1=C(C)N(Cc2ccc(F)cc2)C(=O)C(CC(=O)NCc2cccc3ccccc23)C1 (stereo unspecified)	-36.3%	–
COc1ccc2c(c1)CCCO[C@]21O[C@H](CCO)C[C@H](O)[C@H]1O	-64.1%	–
Cc1csc(SCC(=O)Nc2ccc(C)c(S(=O)(=O)N(C)C)c2)n1	-20.6%	–

Structure (SMILES)	activation (cAMP increase)	Potency
COc1ccc(C(C)(C)C)cc1NC(=O)CN(C)C1=NS(=O)(=O)c2ccccc21	-29.4%	–
NC(=S)NN=Cc1ccc(OC(=O)COc2cc(Cl)c(Cl)cc2Cl)cn1	-7.4%	–
O=C1CCC(C(=O)OCC(=O)Nc2ccc(OC(F)F)cc2)=NN1	-74.6%	–
O=C(C[C@H]1C[C@H]2c3cc(NS(=O)(=O)c4ccc(F)cc4)ccc3O[C@H]2[C@H](CO)O1)NCc1cc(F)ccc1F	8.81%	–
COc1cccc(-n2c(=S)[nH]c3c(oc4ccccc43)c2=O)c1	–	15.8 µM (active)
Cc1ccc([C@H]2N[C@]3(CCCN(Cc4ccccc4)C3=O)[C@H]3C(=O)N(Cc4ccccc4)C(=O)[C@@H]23)cc1	-54.9%	–
Cc1cc(C)c2c(=O)n3c(nc2c1)C(CC(C)C)NC(=O)c1cc2ccccc2cc1-3 (stereo unspecified)	4.39%	–
CC1CCCC(C)N1C(=O)COC(=O)c1ccccc1C(=O)c1ccccc1 (stereo unspecified)	-62.2%	–
CC1(C)OC(=O)C2=C(CC(c3ccccc3)OC2CCc2ccccc2)O1 (stereo unspecified)	-70.3%	–
CC1CCCC(NC(=O)COC(=O)c2ccccc2C(=O)N(C)C2CCCCC2)C1C (stereo unspecified)	-11.9%	–
COc1ccc(CN2C(=O)C(CC(=O)NCCN3CCOCC3)CC(C(=O)N(C(C)C)C(C)C)=C2C)cc1 (stereo unspecified)	15.2%	–
COc1ccc(CN2C[C@H]3CON(C)[C@H]3C[C@H]2c2ccc(-c3cccc(F)c3)cc2)cc1	-69.9%	–
CCCCCCN1C[C@H](O)[C@@H](n2cc(C3CC3)nn2)C[C@@H]1c1ccc(Cl)cc1	-33.6%	–
O=NN(CCCl)C(=O)NCCc1cccc[n+]1[O-]	-40.6%	–
CCN1C(=O)[C@H]2[C@@H](c3ccccc3)N[C@]3(CCCN(Cc4ccc(C)cc4)C3=O)[C@H]2C1=O	5.38%	–
CC1=C(C(=O)N2CCOCC2)CC(CC(=O)NCCN2CCOCC2)C(=O)N1CCC1=CCCCC1 (stereo unspecified)	-40.6%	–
CCN(Cc1ccncc1)C(=S)Nc1ccccc1C	3.88%	–
CC1C(=O)N(Cc2cn(CC3CCCCC3)nn2)CCS(=O)(=O)N1Cc1ccc(-c2cccc(N(C)C)c2)cc1 (stereo unspecified)	-37.2%	–
C=CCn1c2ccccc2c2nnc(SC(CC)C(=O)Nc3nc(C)c(C(=O)OCC)s3)nc21 (stereo unspecified)	-52.6%	–
COc1cc2c(cc1OC)C1C(=O)c3cc(OS(C)(=O)=O)c(OC)cc3C1N(C)C2=O (stereo unspecified)	-1.61%	–
O=C1[C@H]2[C@@H](c3ccc(C(F)(F)F)cc3)N[C@]3(CCCN(Cc4ccc(Cl)cc4)C3=O)[C@H]2C(=O)N1Cc1ccccc1	1.18%	–

Structure (SMILES)	activation (cAMP increase)	Potency
O=C(COC(=O)c1cncc(Br)c1)Nc1ccc(S(=O)(=O)N2CCOCC2)cc1	-52.8%	–
CCN(CC)C(=O)C1=C(C)N(Cc2ccccc2)C(=O)C(CC(=O)NC(c2ccccc2)c2ccccc2)C1 (stereo unspecified)	-6.51%	–
COc1ccc([C@H]2N[C@]3(CCCN(Cc4ccco4)C3=O)[C@H]3C(=O)N(C)C(=O)[C@@H]23)cc1	-7.66%	–
CN(c1ccccc1)S(=O)(=O)c1ccc(C(=O)NCc2cccnc2)cc1	-7.68%	–
O=C(c1ccc(CS(=O)Cc2ccccc2Cl)o1)N1CCN(c2ccccc2)CC1 (stereo unspecified)	-29.9%	–
COc1ccc([C@H]2N[C@]3(CCCN(CC4CCCCC4)C3=O)[C@H]3C(=O)N(C)C(=O)[C@@H]23)cc1	0.0546%	–
O=C(Cc1ccc([N+](=O)[O-])cc1)NCCS(=O)(=O)N1CCN(c2ccccc2)CC1	-24.3%	–
CCN(CC)C(=O)C(C)N1c2cccc3cccc(c23)S1(=O)=O (stereo unspecified)	1.11%	–
CCN(CC)C(=O)C1=C(C)N(Cc2ccc(OC)cc2)C(=O)C(CC(=O)NCCCCc2ccccc2)C1 (stereo unspecified)	-64.5%	–
Cc1ccc(CCNC(=O)CN2C(=O)CSc3ccc(S(=O)(=O)N4CCOCC4)cc32)cc1	-42.1%	–
CCN1CCN(CCNC(=O)c2ccc3c(c2)NC(=O)/C(=C\c2cccc(Cl)c2)S3)CC1	-3.75%	–
O=Nc1c(O)cc(O)c2ccccc12	-21.6%	–
O=C(COC(=O)CCc1c[nH]c2ccccc12)Nc1cccc(Cl)c1	-5.04%	–
Cc1nnc(SC(C)C(=O)c2c[nH]c3ccccc23)n1C1CC1 (stereo unspecified)	2.61%	–
N#CCCC(C#N)(c1cccnc1)N1CCOCC1 (stereo unspecified)	5.47%	–
OCCC1CN(Cc2ccc3nsnc3c2)CCN1C1CCCC1 (stereo unspecified)	49.4%	–
Cc1ccc(NC(=O)COC(=O)CN2CCSC2=O)cc1F	-20.3%	–
Cn1c(=O)c2c(SCC(=O)NCC3CCCO3)nc(CC(C)(C)C)nc2n(C)c1=O (stereo unspecified)	–	14.1 µM (active)
CC(Sc1ccc(S(=O)(=O)N2CCN(C)CC2)cn1)C(=O)NC1CCCC(C)C1C (stereo unspecified)	-21.5%	–
